These results are taken from the supplement of paper PMC11417369.

In all, about 25,000 sequences were measured (“ln(normalized median fluorescence intensity)”: median about 6.7, highest 2% from about 10 on). This is one part of a sample in which the highest values are shown more often than they occur.

This assay concerns PfHDP1 homeodomain (GST-tagged). In words: gcPBM binding intensity (ln(normalized median fluorescence intensity)); higher = stronger DNA binding. The procedure, abridged:
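Binding intensity is the highest Masliner-normalised natural-log median intensity over replicate spots in either probe orientation. To obtain it, GST-tagged P. falciparum DNA-binding domains made in E. coli were incubated for 1 h on an Agilent 4 × 180k array of primer-extended double-stranded 36-bp intergenic genomic probes plus negative controls. Detection used Alexa488 anti-GST antibody with scanning at 488 nm.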
In the case of “GTTATATGAACTTATATACACACCATTTTTGTAAAT [CACACA_site695]”, the “gcPBM binding intensity (ln)” value was 6.69.

For the sequence “GAAAGAAATAAAGGTGGTACATAAATAAAAACTAAG [XGTACX_site4826]”, the “gcPBM binding intensity (ln)” value was 6.97.

For the sequence TTTTTGTTACCTATTGTGCACTTCATATAAATTAAA, the “gcPBM binding intensity (ln)” value amounted to 10.9.

Turning to “TAATAAAAAAAGTGCACACACATAATATATATATAT [CACACA_site3340]”, the “gcPBM binding intensity (ln)” value is 9.23.

For “ATAATATTATACTTTGCACACATCTGAAATGACATA [CACACA_site3952]”, the “gcPBM binding intensity (ln)” value amounted to 10.4. The result for “TACATACATACATACACACATACATATGTATATATA [CACACA_site2480]” reads 7.37. For the sequence “ACATATAAATGATATGTACACACATTTATATATATA [CACACA_site9152]”, the “gcPBM binding intensity (ln)” value was determined as 7.4.

As to “TCGTCTCAATAATTATAATAAAAAAATTCCTAAGTC [CACACA_negctrl_site338]”, the “gcPBM binding intensity (ln)” value was found to be 6.28. The same measure for “TATTATTTACTTATTGCACACATATAAAATATATTT [CACACA_site9017]”: 10.2; for “ATATCTATAATAAATACACACATTTATATAGATAAA [CACACA_site7518]”: 6.38.

On to “ACAAAAAAAATAAGCACACATATATATATATATATA [CACACA_site816]”, for which the “gcPBM binding intensity (ln)” value is 9.27.

For “CCAATACTGTTTAAATGTACAAGTAGGAGGTTAATT [XGTACX_site7260]”, the “gcPBM binding intensity (ln)” value was 6.64.

Take “AAGTTTTCTTAAAATTGTACTTTTCAAAAATAATCT [XGTACX_site277]”: the “gcPBM binding intensity (ln)” value is 5.83. Consider ATTCATTTACCAATGGTGCAATATATTTTTATAATG, for which the “gcPBM binding intensity (ln)” value is 10.3. The result for “AATTTTATTCATTGAGCACACAAAATAAATTATCAA [CACACA_site9079]” reads 6.73. Regarding “AAAAAATTATAAAAGTGTACATATATATATATATAT [XGTACX_site154]”, the “gcPBM binding intensity (ln)” value was determined as 9.48. As to “TAGTATGATAACTTGGGTACATAAATATGGAGTATC [XGTACX_site1296]”, the “gcPBM binding intensity (ln)” value stood at 6.81.

On to “TCATATATCCTTATCACACATATAATAAATTCCCTT [CACACA_site4457]”, for which the “gcPBM binding intensity (ln)” value came to 6.59. Regarding “CATGTGCATATTAAATGTACATATATACATATATAC [XGTACX_site857]”, the “gcPBM binding intensity (ln)” value came to 10.2. The result for “AAAAATATTTAAAATACACACATATCTATAATATAT [CACACA_site7032]” reads 6.36; that for “GCACCAAAAAAAAGACGTACAGTTATATTAAAATAG [XGTACX_site8926]”, 6.7; that for “CAAGCCCTTCTGCTTACACACAGTAATTATTGTGCA [CACACA_site7399]”, 6.34.

For the sequence “ATTTTTTAAAAAGTAACACACACTCTTATAAATAAC [CACACA_site7668]”, the “gcPBM binding intensity (ln)” value worked out at 6.7.

Consider “ATATATATAAATATATGTACATAAATATATTTGTAA [XGTACX_site6715]”, for which the “gcPBM binding intensity (ln)” value amounted to 6.71. The result for “TCCGTATAATTTTGCACACGAATATAAATTTGATAA [CACACA_site136]” reads 10.9. With “GATTCATCTAAACACCGTACATATTATATATATATA [XGTACX_site6030]”, the “gcPBM binding intensity (ln)” value is 8.65. With “ACAAGTATTCCTTTTGCACACCTTTCTGCACCTTAT [CACACA_site3873]”, the “gcPBM binding intensity (ln)” value was 11.1. The same measure for “ATGTCAAATTTTTGTGCACACATATATAGTTATTAT [CACACA_site2242]”: 11.4. For “ATATTTTTATTAGTAGTGCAATTTAGTGTATATATA [GTGCAC_site9542]”, the “gcPBM binding intensity (ln)” value was found to be 10.1.

With “CTTGTCATTGGGCACACACACATGTATAGGTTATTA [CACACA_site3058]”, the “gcPBM binding intensity (ln)” value came to 6.49. Consider “CTATATAAAAAAATTGCACACATAAATATATACATA [CACACA_site8325]”, for which the “gcPBM binding intensity (ln)” value was 9.87. With “TAAGTAATAGTTTGTGCACACTCAAGTATATCATAT [CACACA_site4035]”, the “gcPBM binding intensity (ln)” value is 11.1. For “AAAATTTAATATAATGCACACATAAAAAAAAAAAAA [CACACA_site7923]”, the “gcPBM binding intensity (ln)” value came to 10.4. Regarding “ATAATATATATATATGCATGTACATATTTATCTTTA [TGCATGCA_site32]”, the “gcPBM binding intensity (ln)” value was found to be 6.74. The result for “CTATTTTTATATTATTGTACGTTGTTATTATATATA [XGTACX_site1469]” reads 6.79; that for “TTATATTTTACAAATGCACACATAATTTTTTTTTTT [CACACA_site8890]”, 9.76. Consider “TTATTATAAATGTTTTGTACGTACATCCGAAAATAA [XGTACX_site2175]”, for which the “gcPBM binding intensity (ln)” value is 6.57. Turning to “TAAACATAAATATGCACACATATACATATATTCATA [CACACA_site2667]”, the “gcPBM binding intensity (ln)” value was 9.75.

Take “TATATATAATTTTATACATGCACATATTATATATAT [TGCATGCA_site1036]”: the “gcPBM binding intensity (ln)” value was 8.4. On to “TTATTTTCTTTCTATGCACACGCACGTATTTGCCCA [CACACA_site9104]”, for which the “gcPBM binding intensity (ln)” value came to 9.79. The same measure for “TAAAATAAAAAGTTTACACACATATATAATTTTAAT [CACACA_site662]”: 6.24; for “TTATATGCACTTTTTGCACACGTATGAATAACAAAA [CACACA_site1811]”: 11.5.

As to “TTATAATATATATACAGTACATATATAAAATAATAT [XGTACX_site5917]”, the “gcPBM binding intensity (ln)” value stood at 6.5. The same measure for “ATGCACTCATTGTGCACACGCATATTACGAAAAGAA [CACACA_site2638]”: 10.8. The result for “TTTTTTTTTAATCATGCACACTGTTAAAAGAATAAA [CACACA_site4817]” reads 8.29; that for “ACTAAACTTATATGTACACACATATAACATTAATTT [CACACA_site2258]”, 6.67; that for “AATAAAAAAATATATTGTACTAATAATTATATGTTT [XGTACX_site2246]”, 6.47. The result for “CTATATTATTTTTCTTGTACGTAGGAAATATAGCTA [XGTACX_site6176]” reads 6.45; that for “TGGGTGTAGAACAATTGTACTTTGTAAAAATATAAG [XGTACX_site8464]”, 6.59. On to “AATATAATATAATGCACACATAAAACAAAAAAAAAA [CACACA_site3012]”, for which the “gcPBM binding intensity (ln)” value was found to be 10.2. As for “TTTTAATTGTTTATTTGTACATATGTTTAATTATAT [XGTACX_site571]”, the “gcPBM binding intensity (ln)” value was 6.79. On to “GTATGTATATATATATGTACATACTGTTTATCGTTA [XGTACX_site6168]”, for which the “gcPBM binding intensity (ln)” value is 6.4. Turning to “ATAATATTATGTGTGAATATATCTTTAAAAAGGATA [GTGCAC_negctrl_site15]”, the “gcPBM binding intensity (ln)” value was 6.33. As to “TTACTTGTTTATTTTTTTTTTTTTTTTTTTTTTGTT [TGCATGCA_negctrl_site103]”, the “gcPBM binding intensity (ln)” value came to 5.62. The same measure for “AAGATAAAATGATGCACACAAAAGGGTGTAATATAT [CACACA_site1706]”: 8.59; for “AAAAAAAAGTTAAGCACACACATGAATAAATAATAC [CACACA_site840]”: 6.94.

With AATATATATATTAGAGTGCACATAATTATTTGCTAA, the “gcPBM binding intensity (ln)” value is 8.88. The same measure for ATATATATATAATAAGTGCAAAAAAAAGAAAAAAAT: 9.3; for TTGTTGTGTATTATCGTGCACATAATATAAAAGATT: 10.5; for “AACGTTCAATTTAAATGTACAAATGTATTTAAATAT [XGTACX_site315]”: 6.38. The result for “TAAGAAATAAATAGTACACACATAGACACCCACCGA [CACACA_site1516]” reads 7.1; that for ATATATATATATATAGTGCACATTTATATAATTATT, 10; that for AACTGAGAAACCGAAGTGCAATATGTATATATACAT, 9.08. The result for “AAATAAAATAATAAAACATGCAAAAATAATGATTTA [TGCATGCA_site415]” reads 6.72; that for ATATATTTTATATGTGTGCACTATATATATATATAT, 10.8. With “TGAACTCATAGGAAAACACACATATGGGTAATATAT [CACACA_site187]”, the “gcPBM binding intensity (ln)” value worked out at 6.78.

Take “TGTGTGTGTATATGTGTGCACATATAAAATAGAAGA [GTGCAC_site9714]”: the “gcPBM binding intensity (ln)” value was found to be 10.5.

Take “AAAATATTTTAATGTTGTACATTAATATATTATATA [XGTACX_site2513]”: the “gcPBM binding intensity (ln)” value came to 6.03. The result for “TATCATTGTTCATGCTTGCACTTTTGTTACTGTTCC [GTGCAC_site9425]” reads 6.75.

In the case of “GCTTATGCTCAATATTGTACTTTTTTTATTTATTCA [XGTACX_site8863]”, the “gcPBM binding intensity (ln)” value stood at 10.6. In the case of “ATTTACATTATATTGAATATGCCATATTATATTATT [CACACA_negctrl_site811]”, the “gcPBM binding intensity (ln)” value was found to be 6.59. Consider “AATATAATATAATGCACACATAAAAAAAAAATCAAA [CACACA_site122]”, for which the “gcPBM binding intensity (ln)” value came out at 11. The same measure for “TCACTATAATAATTTACACACATTTTAAGAAAATGT [CACACA_site3530]”: 6.61; for “ACATCATAAAATTTATGTACACATTTTTAATTATAC [XGTACX_site7759]”: 6.51; for “ATTTTTATATAATGAACACACATATTATATCATTTA [CACACA_site1572]”: 6.51.

As to “TTAATGTTATATGTGTGTACATATAAGTTTAGTAAA [XGTACX_site4651]”, the “gcPBM binding intensity (ln)” value was found to be 6.53.

Take “CTATAATATTAGTGCACACACAAAAATGTACTAAAC [CACACA_site6442]”: the “gcPBM binding intensity (ln)” value stood at 10.6. On to “AAATCGTGCACGGACACATGCAGTAGCCGAGAATTA [TGCATGCA_site733]”, for which the “gcPBM binding intensity (ln)” value was 11.1. The same measure for “TCCTTATATTGGCACACACACACAATAAAATGAAAA [CACACA_site4715]”: 7.07. Turning to “CACATATATATGTGTGCATGTTGTATTATATATTTA [TGCATGCA_site632]”, the “gcPBM binding intensity (ln)” value turned out to be 8.72. Consider “TACGTAATAATATGCACACAAATAAACTTTATAAAT [CACACA_site3501]”, for which the “gcPBM binding intensity (ln)” value was determined as 9.89. The same measure for “ATTAAGACACATTGCACACGTGCACCCATAGAAAAA [CACACA_site408]”: 10.5; for “AAAATTAAAATATATACACACATATATATATTAAAT [CACACA_site4419]”: 6.25; for “ATGAATCCTTAATATGAACACACAAATATATTACAC [CACACA_site7943]”: 6.7. In the case of “TAAAATAATTTATGCATACACACATATATATATATA [CACACA_site4021]”, the “gcPBM binding intensity (ln)” value was found to be 9.28. The result for “TTCCTTTAACCCTGCACACATACATACATTTATATG [CACACA_site3953]” reads 8.51; that for “TGAATAATATACATACGTACATACATATATATAATA [XGTACX_site1302]”, 6.17; that for “TTCCTCTTAATATGTGCACACTAAATTATAACCTAA [CACACA_site5751]”, 11.3. The same measure for “ATACATATATAATTATGTACGTATATTTTATATAAC [XGTACX_site4292]”: 6.14; for “AAATAATTAGCTATTTGTACATATATACATATTTAT [XGTACX_site4652]”: 6.37.
